# Screening results deposited in PubChem by National Center for Advancing Translational Sciences (NCATS).
# Rows were chosen to be rich in hits. Some 5.7% of all compounds tested hit in one or more screens of this group.
# GLP1R cytotox: cytotoxicity in counter-screen for GLP-1R inverse agonists; 0.13% of 410,000 active; HEK293 cAMP-luciferase reporter cells, luminescence, 24 h; AID 624418; Potency, µM (series often up to 38.3 µM), most hits filed as inhibitors;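 also: loss of luciferase light is scored as toxicity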
#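 Quantitative HTS format, 1536 wells, 200 cells/uL seeded. Compounds: 23 nL, 24 h, 37 °C. Detection: luciferase reagent, luminescence at 12 min RT; decreased signal taken as cytotoxic.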
# D3 antag: D3 dopamine receptor (human) antagonism | 2.5% of 360,000 active | D3R cells, DiscoveRx beta-arrestin luminescence, antagonist mode; stronger effect = lower value | max response, negative = inhibition, % | P35462; in the data active = max response below about -50%; inconclusive = no clear call, values can overlap the other calls
#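 Cells expressing the human receptor were seeded at 1500 cells/well, incubated overnight at 37 degrees C in 5% CO2, then exposed to library compounds with dopamine controls for 90 minutes at 37 degrees C before luminescent detection.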
# ClpP mod: qHTS Assay for Activators of ClpP. ATP-dependent Clp protease proteolytic subunit (Bacillus subtilis (strain 168)), P80244. purified B. subtilis ClpP, FRET peptide cleavage, 20 min. Potency, µM (highest dose often 57.5 µM). 1.9% of 340,000 active; active = well fitted falling curve with a large enough effect; inconclusive = small, poorly fitted or top-dose-only effect; inactive = no such curve, though single readings can be large or run the other way; also: the source files actives as falling curves though it sought activators and does not explain the sign; nearly all actives have a fitted effect of over 65% in size
#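 Buffer: 100 mM Tris/HCl pH8, 100 mM KCl, 0.05% low protease BSA, 2.5% glycerol, 0.01% Tween-20. ClpP 10 microg/mL final; 20 min RT; delta FRET normalized to ADEP and DMSO controls.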
# GLP-1R inv ag: acts as inverse agonist at human GLP-1 receptor; P43220; HEK293 GLP-1R CRE-luciferase, luminescence, 24 h; GLP-1R form is constitutively active; Potency, µM (titrated, usually from 38.3 µM), most hits filed as inhibitors; 1.6% of 410,000 active; also: nearly all actives have a fitted effect of over 55% in size
#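 GLP-1R inverse agonism mode: basal reporter luminescence in engineered HEK293 cells measured after one day of compound exposure at 37 deg C, with a 12 min room-temperature detection step.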
# GLP1R ag: activates the human GLP-1 receptor | Potency, µM (doses to about 45.6 µM), usual class: activators | HEK293 GLP-1R CRE-luciferase, luminescence, 4-6 h; cells express a hypersensitive GLP-1R form | P43220 | 0.007% of 380,000 active | AID 624172
# DRD3 agonist: D3 dopamine receptor (human) agonism; P35462; D3R DiscoveRx beta-arrestin cells, luminescence, 90 min; max activation, %; 0.58% of 410,000 active; AID 652048; in the data active = max activation above about 30%
#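 Agonist mode: compounds and dopamine controls were applied to plated cells for 90 min at 37 degrees C after an overnight attachment at 1500 cells/well. Luminescent read-out followed 30 - 60 minutes at room temperature with DiscoveRx detection reagent.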
# Numbers stand for hits; n = inactive; u = inconclusive; x = no result given. Unless noted, calls follow the shape of the dose curve; as a rule, active = well fitted curve in the direction sought with a large enough effect; inconclusive = small, poorly fitted or top-dose-only effect, or another doubt; inactive = no such curve, though single readings can be large; an effect the other way counts as inactive or inconclusive.
SMILES,GLP1R cytotox,D3 antag,ClpP mod,GLP-1R inv ag,GLP1R ag,DRD3 agonist
CC1(C)CC(=O)c2cc(OCC(=O)NCCN3CCCc4ccccc43)ccc2O1,n,-68,u,n,n,n
O=S(=O)(c1ccccc1)N1CCN(C2CCN(Cc3ccccc3)CC2)CC1,n,u,n,u,n,n
CS(=O)(=O)N(CC(=O)N1CCOCC1)c1ccccc1,n,n,x,n,n,n
CCN(CC)CCCN(Cc1cc2cc(OC)c(OC)cc2[nH]c1=O)C(=O)Nc1ccccc1,n,n,32µM,n,n,n
O=C(Nc1ccc(NC(=O)c2cc3ccccc3o2)cc1)c1ccco1,n,n,x,n,n,n
CN1CCC(N(C)S(=O)(=O)c2ccc(Cl)cc2)CC1,n,n,n,n,n,n
CC(=O)Nc1ccc2oc(-c3cc(F)c(F)cc3Cl)nc2c1,n,n,17.8µM,n,n,n
CCOC(=O)c1cc(-c2ccc(C)cc2)n(CCC(=O)Nc2ccc(C(C)C)cc2)c1C,n,x,n,2.51µM,n,n
CCN(CC)CC#CCOC(c1ccccc1)c1ccccc1,n,n,x,5.62µM,n,n
Cc1ccc2nc(-c3ccc(C)c(NC(=O)COc4ccccc4Cl)c3)oc2c1,x,x,n,x,x,x
Cc1nnc2c3ccccc3nc(Nc3ccccc3C(=O)O)n12,n,x,16µM,n,x,n
COc1ccc(CN2C(=O)N(c3ccc(C)cc3)C(=O)C2CC(=O)Nc2ccccc2)cc1OC (stereo unspecified),n,x,n,n,x,n
CCOC(=O)c1cc(=O)nc(N)s1,n,n,n,n,n,n
CCOc1cc(C2C(C(=O)c3ccc(C)o3)=C(O)C(=O)N2CCc2ccccc2)ccc1O (stereo unspecified),n,-56.3,n,u,n,n
CCCCN(CC)CCNC(=O)Cn1c(=O)c2cccn2c2cccnc21,n,x,u,n,x,n
O=C(CN(Cc1ccccc1)C1=NCCS1)c1ccc(Cl)cc1,n,-64,n,u,n,n
CCOC(=O)C1=CN(Cc2cccc(F)c2)S(=O)(=O)N(C)C1c1ccccc1 (stereo unspecified),n,u,n,u,n,n
COCc1nc(-c2ccc(-c3ccc(C)cc3)nc2OC)no1,n,n,35µM,n,n,n
CCN(CC)CCNC(=O)c1ccc(NC(=O)Nc2cccc3ccccc23)cc1,n,n,u,10µM,n,n
CC(C)=CCc1c2c(c3occ(-c4ccc(O)c(O)c4)c(=O)c3c1O)C=CC(C)(C)O2,u,n,n,u,n,n
Cc1ccc(-c2nc3ccccc3nc2-c2ccccc2)cc1,n,n,x,u,n,n
O=C(Nc1nc(-c2ccccn2)cs1)c1ccc(F)c(S(=O)(=O)N2CCOCC2)c1,n,n,n,u,n,n
C=C(C)C1CCC(C)=C1COC(=O)Nc1ccccc1 (stereo unspecified),n,n,n,8.9µM,n,n
O=C(O)CNCC1COc2ccccc2O1 (stereo unspecified),n,n,n,n,n,n
Cc1ccc2cc3cc(C(=O)N4CC(C)CC(C)C4)oc3nc2c1 (stereo unspecified),n,n,n,7.9µM,n,n
SMILES,GLP1R cytotox,D3 antag,ClpP mod,GLP-1R inv ag,GLP1R ag,DRD3 agonist
CCN(CC)CCNC(=O)c1ccc(NC(=O)c2cccc(S(=O)(=O)N3CCc4ccccc43)c2)cc1,u,n,n,u,n,n
O=C(NCC(c1ccc2c(c1)OCO2)N1CCN(c2ccccc2)CC1)C(=O)Nc1cccc(F)c1 (stereo unspecified),n,x,n,n,x,n
Cc1ccc(S[C@@H](CCN2CC[C@H](C(C)(C)C)CCC2=O)c2ccccc2)cc1,n,u,n,10µM,n,n
CC(=O)Nc1ccc(C2=NNC(=Nc3cccc(S(=O)(=O)N(C)C)c3)SC2)cc1,u,n,n,u,n,n
COc1cccc(CNC(=O)c2sc3nc[nH]c(=O)c3c2C)c1,n,x,39.8µM,n,x,n
Cc1ccc(S(=O)(=O)c2nnn3c2nc(N2CCCCC2)c2sccc23)cc1,n,x,n,n,x,n
